Screening results: PubChem, several laboratories
Most compounds without a hit are left out; they make up all but 2.5% or so of the library.
AI-2 QS mod: Vibrio harveyi AI-2 quorum sensing modulation. Vibrio harveyi JMH597 AI-2 luminescence/OD600 ratio, 9 h; active compounds read low; strain lacks LuxN and CqsS sensors; 0 = neutral-control median. activity change, % at 7.5 µM. 300,000 tested, 0.4% active; in the data active means activity change below about -75%, passing the limit was not always enough;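 further: luminescence divided by OD600 gain over 9 h not by final OD600 alone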
Efflux pump inh: inhibitors of Candida antifungal efflux pumps expressed in yeast; S. cerevisiae Candida pump triplex, Nile Red efflux; 330,000 tested, 0.44% active; inhibition, % at 10 µM;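 active means plate passing quality check with inhibition over a set limit, or well fluorescence over plate mean plus 4 SD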;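 further: Nile Red retained in pooled yeast measured as flow cytometry median fluorescence; 0% = buffer negative control and 100% = Enniatin B positive control; higher means more Nile Red kept so more efflux inhibition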
ATG4B inhibitor: ATG4B (human) cysteine protease inhibition; Q9Y4P1; ATG4B cleavage of LC3-PLA2, NBD-HPC fluorescence, 1 h; AID 504462; inhibition, % at 8.33 µM; 340,000 tested, 0.51% active; in the data active means inhibition above about 40%
Target sequence (Q9Y4P1 whole entry, looked up): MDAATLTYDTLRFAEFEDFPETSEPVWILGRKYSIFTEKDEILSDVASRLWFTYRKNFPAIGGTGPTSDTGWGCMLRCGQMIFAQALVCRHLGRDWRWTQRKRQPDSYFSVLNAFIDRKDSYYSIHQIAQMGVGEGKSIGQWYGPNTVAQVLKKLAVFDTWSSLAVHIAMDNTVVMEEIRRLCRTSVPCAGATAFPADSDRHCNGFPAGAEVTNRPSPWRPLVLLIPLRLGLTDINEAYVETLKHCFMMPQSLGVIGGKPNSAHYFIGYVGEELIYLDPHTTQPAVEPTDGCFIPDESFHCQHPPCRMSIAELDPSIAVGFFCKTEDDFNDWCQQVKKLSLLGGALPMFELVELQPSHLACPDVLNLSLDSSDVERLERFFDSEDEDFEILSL
V-ATPase pHluor: regulators of yeast V-ATPase proton transport | S. cerevisiae, pHLuorin cytosolic pH fluorescence | response, % at 10 µM | 350,000 tested, 0.37% active | AID 504577; in the data active means response mostly above about 7.3%, no sharp cut-off; inactive means mostly below about 5.4%; further: actives read high
Mot1-301 SUMO: inhibitors of SUMOylation pathway: yeast Mot1-301 growth rescue | S. cerevisiae Mot1-301 growth rescue, ATP luminescence, 38.5C; percent above DMSO median, 100 means doubled | growth rescue, % at 18.8 µM | 320,000 tested, 1% active;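 active means every valid replicate shows activation above 250% relative to neutral control wells; inactive means the rest, any valid replicate at or below 250%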;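 further: OY570 slx delta 5 strain wells were the positive control but not used for scaling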
ATG4B conf: confirmation of human ATG4B inhibitors. ATG4B protease fluorescent substrate cleavage assay. 320 tested, 92% active. AID 504757. inhibition, % at 8.33 µM. shares compounds with ATG4B inhibitor; in the data active means inhibition above about 39%
PLA2 ctr: counter-screen for ATG4B inhibitors: human phospholipase A2 | 1,600 tested, 66% active | purified PLA2, NBD-C6-HPC fluorescence, 45 min | shares compounds with ATG4B inhibitor | inhibition, % at 8.33 µM | AID 588402; in the data active means inhibition above about 50%
Target sequence (P04054 whole entry, looked up): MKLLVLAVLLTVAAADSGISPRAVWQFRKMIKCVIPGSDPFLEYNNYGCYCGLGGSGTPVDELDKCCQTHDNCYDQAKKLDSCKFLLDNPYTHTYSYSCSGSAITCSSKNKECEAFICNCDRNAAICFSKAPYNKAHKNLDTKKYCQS
Numbers without * were called inactive.

Screening O=C(O)c1ccc(N/N=C/c2ccncc2)cc1 returned AI-2 QS mod 15, Efflux pump inh 0, ATG4B inhibitor -3, V-ATPase pHluor -4 and Mot1-301 SUMO -10.
Screening CCN(c1ccccc1)S(=O)(=O)c1ccc(C(=O)NCC(=O)Nc2ccc(F)c(F)c2F)cc1 returned Efflux pump inh 0, ATG4B inhibitor -6, V-ATPase pHluor 1 and Mot1-301 SUMO 507.
CN(C(=O)c1cccc(NC(=O)c2ccco2)c1)c1ccccc1 was read as AI-2 QS mod 2, Efflux pump inh 0, ATG4B inhibitor 4, V-ATPase pHluor 2 and Mot1-301 SUMO 9.
Screening CC(C)c1ccc(Nc2nc(NCc3ccco3)nc(N3CCOCC3)n2)cc1 returned AI-2 QS mod 21, Efflux pump inh 0, ATG4B inhibitor 41*, V-ATPase pHluor 7, Mot1-301 SUMO -21 and PLA2 ctr 57*.
For COc1ccc(CCNC(=O)CCn2c(=O)c3cccn3c3cccnc32)cc1OC the results were AI-2 QS mod 25, Efflux pump inh 0, ATG4B inhibitor 0, V-ATPase pHluor 2 and Mot1-301 SUMO -10.
`COc1ccccc1-c1sc2cc3c(cc2c1C#Cc1cncn1C)OCO3` gave Efflux pump inh 0, ATG4B inhibitor 1, V-ATPase pHluor -1 and Mot1-301 SUMO -6.
For N#CCCN(Cc1cccnc1)S(=O)(=O)c1ccc2ccccc2c1 the results were Efflux pump inh 0, ATG4B inhibitor -20 and Mot1-301 SUMO 47.
`Cc1ccccc1-c1nsc(SCC(=O)NCc2ccc3c(c2)OCO3)n1` gave AI-2 QS mod 14, Efflux pump inh 0, ATG4B inhibitor 41*, V-ATPase pHluor 0, Mot1-301 SUMO 33 and PLA2 ctr -5.
`CC(OC(=O)c1ccc(Cl)nc1)C(=O)NCc1ccc2c(c1)OCO2` (configuration not stated) gave AI-2 QS mod -9, Efflux pump inh 0, ATG4B inhibitor 4, V-ATPase pHluor 5 and Mot1-301 SUMO 9.
For C[C@H]1c2cccc(O)c2C(O)=C2C(=O)[C@]3(O)C(O)=C(C(N)=O)C(=O)[C@@H](N(C)C)[C@@H]3[C@@H](O)[C@@H]21 the results were AI-2 QS mod -65, Efflux pump inh 0, ATG4B inhibitor 40*, V-ATPase pHluor 0, Mot1-301 SUMO -2, ATG4B conf 66* and PLA2 ctr 1.
Screening COCC(=O)N1CCC(Oc2ccc(C(=O)N3CCCCC3COC)cc2)CC1 (configuration not stated) returned AI-2 QS mod 26, Efflux pump inh 0, ATG4B inhibitor 0, V-ATPase pHluor 9 and Mot1-301 SUMO -7.
For O=C(CCSCc1cccc(Cl)c1)NCCc1ccc(Cl)cc1 the results were AI-2 QS mod 21, Efflux pump inh 0, ATG4B inhibitor 44*, V-ATPase pHluor 58*, Mot1-301 SUMO -21 and PLA2 ctr 16.
O=C1/C(=C\c2ccccn2)SC(=S)N1Nc1ncc(C(F)(F)F)cc1Cl was read as AI-2 QS mod 9, Efflux pump inh 0, ATG4B inhibitor 6, V-ATPase pHluor 6 and Mot1-301 SUMO 7.
`Cc1ccc(NC(=O)c2nc(S(=O)(=O)Cc3ccccc3C)ncc2Cl)cc1C` gave AI-2 QS mod 8, Efflux pump inh 0, ATG4B inhibitor 4, V-ATPase pHluor -4 and Mot1-301 SUMO 163.
Screening CN(CC(=O)Nc1ccc(C#N)cc1)CC(=O)Nc1ccc(N2CCOCC2)cc1 returned AI-2 QS mod 17, Efflux pump inh 0, ATG4B inhibitor 41*, V-ATPase pHluor -2, Mot1-301 SUMO -9 and PLA2 ctr 2.
For Cc1nn(CC(=O)NCc2ccc(-n3cccn3)cc2)c(C)c1[N+](=O)[O-] the results were AI-2 QS mod -2, Efflux pump inh 0, ATG4B inhibitor -10, V-ATPase pHluor -4 and Mot1-301 SUMO 5.
COc1ccc2c(-c3ccccc3)cc(SCC(N)=O)nc2c1 was read as AI-2 QS mod 15, Efflux pump inh 0, ATG4B inhibitor 58*, V-ATPase pHluor -3, Mot1-301 SUMO 26 and PLA2 ctr 57*.
Screening O=C(CNCC1CCCCC1)Nc1ccccc1N1CCCCC1 returned AI-2 QS mod 14, Efflux pump inh 0, ATG4B inhibitor 41*, V-ATPase pHluor 0, Mot1-301 SUMO 145, ATG4B conf 65* and PLA2 ctr 39.
For COc1ccc(-n2nc3c(N4CCC(C(=O)N5CCC(C)CC5)CC4)nnc(C)c3c2C)cc1 the results were AI-2 QS mod 15, Efflux pump inh 0, ATG4B inhibitor 68*, V-ATPase pHluor 1, Mot1-301 SUMO -20 and PLA2 ctr 75*.
CCCn1c(NC(=O)c2cccc(S(=O)(=O)N3CCCC3)c2)nc2ccccc21 was read as AI-2 QS mod 15, Efflux pump inh 0, ATG4B inhibitor 40, V-ATPase pHluor 2, Mot1-301 SUMO 11 and PLA2 ctr 57*.
For O=C(Cn1cccc1C(=O)c1ccccc1)NCCC1=CCCCC1 the results were AI-2 QS mod 1, Efflux pump inh 0, ATG4B inhibitor 43*, V-ATPase pHluor 3, Mot1-301 SUMO -6, ATG4B conf 62* and PLA2 ctr 42.
`Cc1cccc(C(=O)O/N=C2\CCCc3ccccc32)c1` gave AI-2 QS mod 17, Efflux pump inh 0, ATG4B inhibitor 45*, V-ATPase pHluor 3, Mot1-301 SUMO -1 and PLA2 ctr 50.
Cc1nc2ccc(NC(=O)CSc3nnc(C)s3)cc2[nH]1 was read as AI-2 QS mod 11, Efflux pump inh 0, ATG4B inhibitor -6, V-ATPase pHluor -2 and Mot1-301 SUMO 44.
For O=C(Nc1nnc(SCc2cccc3ccccc23)s1)C1COc2ccccc2O1 (configuration not stated) the results were AI-2 QS mod 0, Efflux pump inh 0, ATG4B inhibitor 44*, V-ATPase pHluor 0, Mot1-301 SUMO -6 and PLA2 ctr 62*.
For O=C(O)c1ccc(NC2=C/C(=N/S(=O)(=O)c3ccccc3)c3ccccc3C2=O)cc1 the results were ATG4B inhibitor 43*, V-ATPase pHluor -7, ATG4B conf 61* and PLA2 ctr -9.
`COc1ccc(/C=C/C(=O)Nc2cc(S(=O)(=O)N3CCCCC3)ccc2N2CCCCC2)cc1OC` gave AI-2 QS mod -19, Efflux pump inh 0, ATG4B inhibitor 6, V-ATPase pHluor -3 and Mot1-301 SUMO -8.
C(=C\c1ccccc1)/CNn1cnnc1 was read as AI-2 QS mod 7, Efflux pump inh 0, ATG4B inhibitor -8, V-ATPase pHluor -1 and Mot1-301 SUMO 5.
